“And” between values parts separate entries of the source, which are not always exact repeats. Equal entries are not always repeated. Results filed as inconclusive are left out. The source made the active and inactive calls. How the source made its calls, unless noted: active means hit-call score of the fitted dose curve at least 0.9, where 1 is the maximum; inconclusive means response in the unintended direction; inactive means score below 0.9.
Read-out: not listed separately
Experiment: BSK_3C_Proliferation: Cell Proliferation Assessment in the BioMAP Diversity Plus: 3C Assay (AID 2283006; active means hit-call score of the fitted dose curve at least 0.9, where 1 is the maximum; inactive means score below 0.9;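 on AC50: potency may reflect either rise or fall in cell number versus DMSO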)
Settings: primary human endothelial cells (HUVEC)
In short: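 Subconfluent HUVEC (3C system) cultured with chemical; relative cell number read at 48 h by sulforhodamine B total-protein staining (0.1% SRB after 10% TCA fixation, 560 nm). Bidirectional fit relative to DMSO.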
With `CNS(=O)(=O)C(F)(F)C(F)(F)C(F)(F)C(F)(F)C(F)(F)C(F)(F)C(F)(F)C(F)(F)F` the AC50 was 30 µM (active) and 23.8 µM (active).
With `Cc1ccc(O)c(-n2nc3ccccc3n2)c1` the outcome was “inactive”.
In the case of `OC(O)C(F)(F)C(F)(F)F`, the outcome is reported as “inactive”.
With `CC(C)CCCC(C)CCO` (configuration not stated) the AC50 was 30.4 µM (active).
In the case of `C[C@]12CC[C@H]3C(=CCc4cc(O)ccc43)[C@@H]1CCC2=O`, the AC50 is reported as 32.1 µM (active).
With `O=C(O)CCC(F)(F)C(F)(F)C(F)(F)C(F)(F)C(F)(F)C(F)(F)C(F)(F)F` the outcome was “inactive”.
For `CC1=CC2C3C=CC(C3)C2C1C` (configuration not stated), the outcome was “inactive”.
With `O=C(Cl)C(F)(F)C(F)(F)C(F)(F)C(F)(F)C(F)(F)C(F)(F)F` the outcome was “inactive”.
For `Nc1cc([N+](=O)[O-])cc(Cl)c1O`, the outcome was “inactive”.
With `O=C1C=CC(=O)N1c1ccc(Cc2ccc(N3C(=O)C=CC3=O)cc2)cc1` the AC50 was 3.52 µM (active).
With `NC(=O)C(F)(F)C(F)(F)C(F)(F)C(F)(F)C(F)(F)C(F)(F)C(F)(F)F` the outcome was “inactive”.
With `C=CC(=O)OCC(F)(F)C(F)(F)C(F)(F)COC(=O)C=C` the AC50 was 8.32 µM (active) and 9.46 µM (active).
For `OCCCC(F)(F)C(F)(F)C(F)(F)C(F)(F)C(F)(F)C(F)(F)C(F)(F)C(F)(F)F`, the AC50 was 7.56 µM (active) and 9.56 µM (active).
With `Cc1cc(O)c(C(C)(C)C)cc1C(C)(C)C` the AC50 was 2.36 µM (active).

Target: Peroxisome proliferator-activated receptor gamma (Homo sapiens) (UniProt P37231)
Sequence (P37231 whole entry, looked up): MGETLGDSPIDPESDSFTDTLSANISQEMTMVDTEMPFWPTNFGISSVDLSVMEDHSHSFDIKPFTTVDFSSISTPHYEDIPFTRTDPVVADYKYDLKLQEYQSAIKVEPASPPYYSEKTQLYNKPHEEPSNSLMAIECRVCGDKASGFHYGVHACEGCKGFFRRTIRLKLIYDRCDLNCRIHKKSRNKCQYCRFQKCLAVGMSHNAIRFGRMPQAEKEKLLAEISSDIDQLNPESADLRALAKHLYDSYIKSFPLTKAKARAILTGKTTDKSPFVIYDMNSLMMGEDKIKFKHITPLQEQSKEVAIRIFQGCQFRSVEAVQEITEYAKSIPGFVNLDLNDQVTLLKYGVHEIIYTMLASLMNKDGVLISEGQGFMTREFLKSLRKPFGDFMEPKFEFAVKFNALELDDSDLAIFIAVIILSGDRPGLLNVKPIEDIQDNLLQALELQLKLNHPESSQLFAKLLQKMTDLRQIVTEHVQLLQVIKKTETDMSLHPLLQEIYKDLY
Experiment: ATG_PPARg_TRANS: Attagene TRANS-FACTORIAL HepG2 Assay for human Peroxisome Proliferator-activated Receptor-gamma (PPARg) (AID 2283007)
Settings: not given
In short: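 After 24 h of chemical exposure, transfected HepG2 cells carrying PPARγ-Gal4 chimera reporter constructs are lysed for RNA. Reporter transcripts are measured by RT-PCR and capillary electrophoresis with fluorescent labelling, and gain of signal is fitted versus DMSO.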
With `CCOC(OCC)OCC` the outcome was “inactive”.
In the case of `Cc1ccc(O)c(-n2nc3ccccc3n2)c1`, the outcome is reported as “inactive”.
For `C#CC(O)CCC` (configuration not stated), the outcome was “inactive”.
For `OC(O)C(F)(F)C(F)(F)F`, the outcome was “inactive”.
For `OCCCc1cccnc1`, the outcome was “inactive”.
With `CC(C)CCCC(C)CCO` (configuration not stated) the outcome was “inactive”.
In the case of `CCC/C=C/CO`, the outcome is reported as “inactive”.
For `CC1=CCC(=O)O1`, the outcome was “inactive”.
In the case of `CCc1cccc(C)c1N(C(=O)C(=O)O)C(C)COC` (configuration not stated), the outcome is reported as “inactive”.
For `C[C@]12CC[C@H]3C(=CCc4cc(O)ccc43)[C@@H]1CCC2=O`, the outcome was “inactive”.
With `CC(C)OC(=O)COc1ccc(Cl)cc1Cl` the outcome was “inactive”.
For `O=C(O)CCC(F)(F)C(F)(F)C(F)(F)C(F)(F)C(F)(F)C(F)(F)C(F)(F)F`, the AC50 was 150 µM (active).
In the case of `CC(C)(C)c1cc(Cc2cc(C(C)(C)C)c(O)c(C(C)(C)C)c2)cc(C(C)(C)C)c1O`, the outcome is reported as “inactive”.
With `CC1=CC2C3C=CC(C3)C2C1C` (configuration not stated) the outcome was “inactive”.
For `O=C(Cl)C(F)(F)C(F)(F)C(F)(F)C(F)(F)C(F)(F)C(F)(F)F`, the AC50 was 71.1 µM (active).
In the case of `Nc1c(Br)cc([N+](=O)[O-])cc1Br`, the outcome is reported as “inactive”.
For `C=CC(=O)OCC(F)(F)C(F)(F)C(F)(F)COC(=O)C=C`, the AC50 was 2.69 µM (active).
With `OCCCC(F)(F)C(F)(F)C(F)(F)C(F)(F)C(F)(F)C(F)(F)C(F)(F)C(F)(F)F` the outcome was “inactive”.
In the case of `N#Cc1ccccc1O`, the outcome is reported as “inactive”.
With `CCCCCCCCCc1ccc(OCCO)cc1` the outcome was “inactive”.
For `COC(=O)c1ccc(C=O)cc1`, the outcome was “inactive”.
In the case of `Cc1ccc(O)cn1`, the outcome is reported as “inactive”.
In the case of `Cc1cc(O)c(C(C)(C)C)cc1C(C)(C)C`, the outcome is reported as “inactive”.
